# Measurements taken from the OligoGym collection.
# Target: WDR59
# Assay: pooled miR-30 sensor sort-seq; sequence = guide strand
# Details: shRNA
# Also: reference of the scale not given here.
row,Sequence,sensor-assay potency score (higher = more potent)
1,ATAGACAACACACAAAGCGCAG,-1.07
2,TTCACCAGCATCTTGACACGAT,0.208
3,TAAAGCTAGGATATCGACTATG,-0.97
4,TAGACAACACACAAAGCGCAGC,-0.806

# Target: WDR74
# Assay: as above
# Details: shRNA
row,Sequence,sensor-assay potency score (higher = more potent)
1,TTGAGACTTGAGATAAACCTTA,0.692
2,TTCTTCTTTCTCCGTCTCGTTT,-0.81
3,ATATCTTCAAAGCATTCTCTTT,-1.27
4,TAGTGAGTACTCTCCATAGGTG,-0.709
5,TTCAAGATCCCAGTCTCGGTGC,-0.0333
6,TGGATCATAAACACGGACCTGG,0.064
7,TGACAAGCTTCTGTGATCCTGG,0.195
8,TATCTTCAAAGCATTCTCTTTC,-0.0108
9,TATCCTCAAGACTCTGTCCAAG,-0.997
10,TTTCGCTGAAGATTTACCCCTT,0.223
11,TGTCTCTGTGTCTTCTAGGGGC,-0.152
12,TTCACCGTCCTGTCCGCGCAGC,-1.09

# Target: WDR7
# Assay: as above
# Details: shRNA
row,Sequence,sensor-assay potency score (higher = more potent)
1,TGTCTTTATTGCTTGAACCATC,-1.06
2,TTAATTTGCAGTTCTACTGAAA,-0.417
3,TTAGGTTTGTCTTTATTGCTTG,0.201
4,TATTGCTTGAACCATCAGGGAG,-0.959
5,TTAGACAAACAAGTGATTGATG,-0.425
6,ATATTTGGAACACACAACCAAA,-1.51
7,TTTAGAATCTCAACTGCTGTTA,0.0218
8,TAACACAGTGCATAGCAGCTAA,-0.462
9,TTTGTCCGTCGTGACATCCTGT,-0.661
10,TAAGTGAATCAACAGCAGCAGG,-1.52
11,TTGTCCGTCGTGACATCCTGTT,-0.875
12,TAGCTGACCATGTAGAACCTGC,0.024

# Target: WDR96
# Assay: as above
# Details: shRNA
row,Sequence,sensor-assay potency score (higher = more potent)
1,TTTTTGAGTAGTTTCTTGCAGT,-0.3
2,TAAGTTGTCATAGTGCTCCTTG,0.702
3,TTTCTCTAGAGCTTAATTCTTC,-0.586
4,TACATCTTTACTTTCCATCATG,-0.972
5,TTGCTGATCATAAACGACGTGC,0.0797
6,TAATCTTTCAACTTCAGTCTGT,0.842
7,TAGATTTCCGAACAGCTTCTGA,-0.901
8,TCATCTTGCACAACAAGCGTTC,-0.652
9,TTACACAAAATGATACTCGATT,-0.176
10,TTGCCTTTCAATTTGGTCCTTC,0.277
11,TACACAAGCACAATCCTCCAGC,-0.19
